Screens: PubChem BioAssay, National Center for Advancing Translational Sciences (NCATS)
Sampled rows, rich in hits. Any-hit rate of the full collection: about 19%.
IL-1B inflam inh: inhibitors of inflammasome signaling (IL-1 beta secretion); THP-1 LPS/ATP IL-1B secretion, AlphaLISA, 16 h; hits give low values; activity change, % at 57.5 µM; hit rate 4.7% among 360,000; AID 743279; in the data active = activity change below about -50%; inconclusive = mostly about -30% to -49%; also: % is scaled to controls: 0 for no effect and ±100 for the full control effect
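Secreted IL-1B measured by AlphaLISA bead assay after 16 h compound exposure of THP-1 cells; compounds (final up to 57.5 uM) added 1 h before LPS (250 ng/mL) and ATP (1.25 mM) stimulation; lower signal means less secretion.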
HepG2 viability: HepG2 cytotoxicity, counter-screen for TGF-b inhibitors. Potency, µM (doses to about 46.1 µM), for inactives: at the highest dose activity change, negative = cytotoxicity, actives largely listed as cytotoxic. hit rate 0.76% among 410,000. AID 588856. HepG2 CAGA-GFP viability, ATP luminescence, 18 h; also: potency is read from the fitted curve at half-maximal effect
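CellTiter-Glo luminescence gave cytotoxicity after 18 hours at 37 degrees C. The cells were HepG2 CAGA-GFP in 1% FBS DMEM, stimulated with 500 pg/mL TGF-beta after compound addition. %Activity was normalised to no-cell wells (complete cell-killing) and DMSO (no toxicity), and curves were fitted and classified.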
S-ASM inh: human S-ASM enzyme inhibition | P17405 | Potency, µM (doses to about 57.5 µM), inactives show at the highest dose activity change, negative = inhibition, usual class: inhibitors | AID 504937 | placental ASM, HMU-PC fluorogenic substrate, 60 min | hit rate 0.006% among 340,000; also: potency is read from the fitted curve at half-maximal effect
Target sequence (P17405 47-631 limits assumed): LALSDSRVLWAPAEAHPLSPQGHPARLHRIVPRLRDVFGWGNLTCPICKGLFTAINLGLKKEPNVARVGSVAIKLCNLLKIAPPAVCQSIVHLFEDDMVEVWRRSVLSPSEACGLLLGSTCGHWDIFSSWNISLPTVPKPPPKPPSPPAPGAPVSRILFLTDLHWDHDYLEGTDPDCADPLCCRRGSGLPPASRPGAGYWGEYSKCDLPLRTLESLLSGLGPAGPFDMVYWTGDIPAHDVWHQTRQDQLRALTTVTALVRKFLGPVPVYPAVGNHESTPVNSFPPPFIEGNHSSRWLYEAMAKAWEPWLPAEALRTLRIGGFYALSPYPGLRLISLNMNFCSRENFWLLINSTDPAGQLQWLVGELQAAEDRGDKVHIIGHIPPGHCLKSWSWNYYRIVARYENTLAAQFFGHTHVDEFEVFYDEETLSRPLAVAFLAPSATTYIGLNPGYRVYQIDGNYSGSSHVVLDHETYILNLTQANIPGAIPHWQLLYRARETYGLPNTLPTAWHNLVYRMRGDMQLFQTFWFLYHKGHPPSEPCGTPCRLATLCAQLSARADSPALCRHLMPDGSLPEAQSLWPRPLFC
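Fluorescence read-out (Ex 386 nm, Em 447 nm) after stopping the reaction at pH 10. Enzyme: ASM from human placenta; substrate HMU-PC0, 9 uM final; 60 min, 37 °C. Compound preincubation 10 min, ambient temperature.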
TGFb inhibitor: TGF-b pathway inhibition | hit rate 1.2% among 410,000 | AID 588855 | Potency, µM (series often up to 46.1 µM), without a hit: at the top dose activity, negative = inhibition, actives largely listed as inhibitors | HepG2 CAGA-GFP TGF-b/SMAD3 reporter, GFP fluorescence, 18 h; TGF-beta stimulated, 500 pg/mL final; also: potency is read from the fitted curve at half-maximal effect; % is scaled to controls: 0 for no effect and ±100 for the full control effect; nearly all actives have a fitted effect of over 65% in size
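Per well, imaged GFP fluorescence of HEPG2 CAGA-GFP cells gives the signal; cells get compound, then TGF-beta (500 pg/mL final), 18 h at 37 degrees C; %Activity versus -TGF-beta and +DMSO controls.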
TDP1 cell noCPT: qHTS for Inhibitors of human tyrosyl-DNA phosphodiesterase 1 (TDP1): qHTS in cells in absence of CPT | AID 686978, 2013 | hit rate 15% among 420,000 | Potency, µM (doses to about 46.2 µM), without a hit: at the top dose activity change, negative = growth inhibition, hits mostly inhibitors | DT40 Tdp1-/- hTDP1 cells, no CPT, ATP luminescence, 48 h; also: potency is read from the fitted curve at half-maximal effect; % is scaled to controls: 0 for no effect and ±100 for the full control effect; nearly all actives have a fitted effect of over 55% in size
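Camptothecin absent (DMSO only). Human TDP1-complemented DT40 knockout cells, 400 cells/well, 37 °C for minimum 48 hr; ATP measured via CellTiter-Glo, 30 min dark incubation, luminescence.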
TDP1 cell CPT: DT40-hTDP1 cell growth loss with CPT; AID 686979; Potency, µM (series often up to 46.2 µM), without a hit: at the top dose activity change, negative = growth inhibition, hits mostly inhibitors; chicken DT40 Tdp1-/-;hTDP1 cells + 20 nM CPT, ATP luminescence, 48 h; hit rate 12% among 420,000; also: potency is read from the fitted curve at half-maximal effect; % is scaled to controls: 0 for no effect and ±100 for the full control effect; nearly all actives have a fitted effect of over 55% in size
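Cell growth measured by CellTiter-Glo luminescence after a minimum 48 h, 37 C compound exposure with 20 nM CPT in Tdp1-knockout DT40 cells stably expressing hTDP1, seeded 400/well; qHTS titration format.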
An asterisk follows results filed as active; ? = inconclusive; · = no result shown. Unless noted, calls follow the shape of the dose curve; as a rule, active = well fitted curve in the direction sought with a large enough effect; inconclusive = small, poorly fitted or top-dose-only effect, or another doubt; inactive = no such curve, though single readings can be large; an effect the other way counts as inactive or inconclusive.

SMILES | IL-1B inflam inh | HepG2 viability | S-ASM inh | TGFb inhibitor | TDP1 cell noCPT | TDP1 cell CPT
CCc1ccccc1NC(=O)c1ccc(CN2C(=O)CCn3nc(C)cc32)cc1 | · | -21% | · | ? | -8% | -14%
CC(C)(C)C(=O)CSc1nc2ccsc2c(=O)n1Cc1ccccc1F | · | 0% | · | 0% | ? | ?
N#Cc1c(N2CCCCC2)nc(N)c2c(N)nc3c(c12)CC(c1ccccc1)O3 (stereo unspecified) | -9 | 0% | 130% | -1% | 11µM* | ?
CC(C)(C)c1ccc(OCc2ccc(C(=O)N/N=C/c3ccc([N+](=O)[O-])cc3)o2)cc1 | -18 | -29% | -14% | -17% | 21µM* | 18µM*
N#C/C(=C(/O)COC(=O)COc1cccc(Br)c1)c1nc2ccccc2[nH]1 | 131 | -42% | 4% | ? | -12% | ?
NC(=O)c1cccn1Cc1cccc(Cl)c1 | 20 | -2% | 8% | 8% | ? | 21µM*
COCCNC(=S)Nc1cc2oc3ccccc3c2cc1OC | 9 | 5% | -5% | 17% | 7% | 10%
COc1ccc(-n2nnnc2-c2cnc(N3CCCC3)nc2C(F)(F)F)cc1 | -55* | -22% | -1% | ? | 9.2µM* | 8.2µM*
CCN(CC)CCn1c2c(c(SCC(=O)Nc3ccccc3Cl)nc1=O)CCC2 | -52* | -17% | 2% | -6% | -6% | -2%
COc1ccc(CCC(C)N2CCC(Oc3ccc(C(=O)N4CCCC4)cc3)CC2)cc1 (stereo unspecified) | -16 | 62% | 2% | ? | ? | 26µM*
CC(C)(C)c1cc(CCC(=O)NCCc2ccccn2)cc(C(C)(C)C)c1O | 24 | -8% | -1% | -2% | ? | ?
COc1ccc(S(=O)(=O)N2CCCC(c3cc(C(=O)NCc4cccnc4)no3)C2)cc1 (stereo unspecified) | 3 | 29% | · | 53% | ? | 23µM*
O=C(CCSc1ccc(Cl)c(Cl)c1)NC12CC3CC(CC(C3)C1)C2 | -4 | -18% | -7% | ? | ? | 16µM*
COc1ccc(CNC(=O)CN(C)Cc2ccc(C(C)(C)C)cc2)cc1 | -9 | -2% | 0% | ? | ? | ?
Cc1cc2oc3c(c(=O)c2cc1C)C(c1ccc(C(C)C)cc1)N(CCCN1CCOCC1)C3=O (stereo unspecified) | -4 | -45% | -2% | ? | ? | 21µM*
O=C(CCCc1nc(-c2ccco2)no1)Nc1ccccc1[N+](=O)[O-] | · | -14% | · | 17% | -21% | -4%
Nc1ccc(S(=O)(=O)N2CCOCC2)cc1 | · | -2% | · | 1% | 1% | 5%
O=C(NCc1ccco1)c1cc2nc(-c3cccs3)cc(C(F)(F)F)n2n1 | -21 | -2% | 330% | -11% | ? | ?
CN1CCN(/N=C/c2c3ccccc3c(Cl)c3ccccc23)CC1 | -74* | -36% | -10% | ? | ? | ?
Cc1ccc(S(=O)(=O)n2ccc3c(OCCOCCSCC(NC(=O)OC(C)(C)C)C(=O)O)cccc32)cc1 (stereo unspecified) | 42 | -19% | 4% | ? | ? | -1%
O=C(c1ccccc1F)N1CCC2CC1c1cc(N3CCCCC3)ccc12 (stereo unspecified) | 37 | -23% | · | -16% | 18µM* | ?
O=C(NCc1ccccn1)c1ccc2nc(C3CCCCC3)oc2c1 | 3 | -6% | 6% | -10% | -15% | -26%
Cc1nnc(NCCc2ccccc2)c2ccccc12 | -19 | -6% | -3% | -6% | 23µM* | ?
Cc1ccc(C2=NC(c3ccccc3)=Nc3ccc(Cl)cc3N2)cc1 | · | -2% | · | 11% | 23µM* | ?
Cc1cc2c(n1-c1ccc(C(=O)NCCc3ccc(Cl)cc3)cc1)CCC(C)C2 (stereo unspecified) | · | -29% | · | 2% | 23µM* | 26µM*
SMILES | IL-1B inflam inh | HepG2 viability | S-ASM inh | TGFb inhibitor | TDP1 cell noCPT | TDP1 cell CPT
CCc1nn(CC(=O)NCc2cccc(OC)c2OC)c(=O)c2cc3occc3n12 | · | 2% | · | · | -20% | -15%
CCCNC(=O)C1(C)CCN(Cc2cc(-c3ccccc3)on2)C1 (stereo unspecified) | -2 | -3% | · | -3% | 15µM* | ?
Cc1cc(N2CCN(C)CC2)nc2ccc(NC(=O)Nc3ccc(Cl)cc3)cc12 | · | -16% | · | 36% | ? | ?
COC(=O)c1sccc1S(=O)(=O)N1CCCC(N(C)CCc2ccccn2)C1 (stereo unspecified) | 16 | -3% | -1% | 15% | -3% | 3%
CCOC(=O)C1=C(CSc2nc3c(cc2C#N)CN(C)CC3)OC(N)=C(C#N)C1c1ccc(F)cc1 (stereo unspecified) | -2 | -3% | 16% | 0% | ? | ?
CC(=O)N1c2ccccc2CC1C(=O)N1CCN(c2cccc(C)c2C)CC1 (stereo unspecified) | · | -6% | · | 0% | 15µM* | 23µM*
Cc1ccc2sc(N(CCCN(C)C)C(=O)c3ccc(S(=O)(=O)N(C)Cc4ccccc4)cc3)nc2c1C | -93* | -96% | ? | ? | ? | ?
CC[C@@H]1CCCCc2ccccc2[C@H](C(=O)C[C@@H](O)CC(C)=O)OC1=O | 9 | -6% | 0% | -2% | -2% | 21µM*
CCCOc1ccc(/C=N/NC(=O)C2CCCN2S(=O)(=O)c2ccc(Cl)cc2)cc1 (stereo unspecified) | -4 | -15% | -21% | ? | ? | 16µM*
CC(C)NC(=O)C1CCCN(c2ncnc3onc(-c4ccc(F)cc4)c23)C1 (stereo unspecified) | · | -2% | · | 2% | -20% | -5%
O=C(c1ccc2c(c1)OCCO2)N1CCN(c2ncc(C(F)(F)F)cc2Cl)CC1 | 5 | -36% | -2% | -17% | 16µM* | ?
Nc1ncc2c(n1)CCN(c1ccc([N+](=O)[O-])cc1)C2 | ? | -12% | -6% | -6% | ? | -4%
Cc1cc(C)n(CC(=O)NCc2ccccc2)c(=O)c1C#N | -10 | -5% | -2% | 0% | -11% | -5%
CS(=O)(=O)Nc1cccc(-c2cc(NC=O)c3ncc(-c4ccc(F)cc4)n3c2)c1 | 34 | 7% | · | ? | ? | 23µM*
